An excerpt weighted towards active compounds, which were near 21% of everything screened.
TDP1 cell CPT: qHTS for Inhibitors of human tyrosyl-DNA phosphodiesterase 1 (TDP1): qHTS in cells in presence of CPT; chicken DT40 Tdp1-/-;hTDP1 cells + 20 nM CPT, ATP luminescence, 48 h; 420,000 tested, 12% active; Potency, µM (highest dose often 46.2 µM), hits mostly inhibitors; also: nearly all actives have a fitted effect of over 55% in size
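Chicken DT40 Tdp1-/- cells stably complemented with human TDP1 were seeded at 400 cells/well in medium containing 20 nM camptothecin, exposed to pin-transferred compounds, and grown at 37 °C for at least 48 hr. Viability was read as ATP luminescence.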
ClpP mod: qHTS Assay for Activators of ClpP | 340,000 tested, 1.9% active | purified B. subtilis ClpP, FRET peptide cleavage, 20 min | AID 651965, 2013 | ATP-dependent Clp protease proteolytic subunit (Bacillus subtilis (strain 168)), P80244 | Potency, µM (series often up to 57.5 µM); active = well fitted falling curve with a large enough effect; inconclusive = small, poorly fitted or top-dose-only effect; inactive = no such curve, though single readings can be large or run the other way; also: the source files actives as falling curves though it sought activators and does not explain the sign; nearly all actives have a fitted effect of over 65% in size
Target sequence (P80244 whole entry, looked up): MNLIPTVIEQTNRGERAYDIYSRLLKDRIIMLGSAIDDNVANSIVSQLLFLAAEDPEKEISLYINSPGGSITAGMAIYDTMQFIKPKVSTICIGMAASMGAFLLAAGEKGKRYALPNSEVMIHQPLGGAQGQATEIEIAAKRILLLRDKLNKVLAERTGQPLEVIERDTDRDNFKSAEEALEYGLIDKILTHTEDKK
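ClpP 10 microg/mL final, pH 8 Tris/KCl buffer with BSA, glycerol, Tween-20; compound pinned in; FRET-FV substrate; RT 20 min; Ex320/Em430; ΔFRET vs ADEP 5.8 microM, DMSO, no enzyme.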
TDP1 cell noCPT: qHTS for Inhibitors of human tyrosyl-DNA phosphodiesterase 1 (TDP1): qHTS in cells in absence of CPT; DT40 Tdp1-/- hTDP1 cells, no CPT, ATP luminescence, 48 h; Potency, µM (series often up to 46.2 µM), most hits filed as inhibitors; 420,000 tested, 15% active; also: nearly all actives have a fitted effect of over 55% in size
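DT40 Tdp1-/-;hTDP1 cells, no CPT (DMSO vehicle only), 400 cells/well; compounds pin-transferred; ≥48 hr, 37 °C; CellTiter-Glo 30 min RT dark, luminescence read.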
D3 antag: qHTS of D3 Dopamine Receptor Antagonist: qHTS; D(3) dopamine receptor (Homo sapiens), P35462; D3R cells, DiscoveRx beta-arrestin luminescence, antagonist mode; hits give low values; max response, negative = inhibition, %; 360,000 tested, 2.5% active; AID 652054, 2013; in the data active = max response below about -50%; inconclusive = no clear call, values can overlap the other calls
Target sequence (P35462 whole entry, looked up): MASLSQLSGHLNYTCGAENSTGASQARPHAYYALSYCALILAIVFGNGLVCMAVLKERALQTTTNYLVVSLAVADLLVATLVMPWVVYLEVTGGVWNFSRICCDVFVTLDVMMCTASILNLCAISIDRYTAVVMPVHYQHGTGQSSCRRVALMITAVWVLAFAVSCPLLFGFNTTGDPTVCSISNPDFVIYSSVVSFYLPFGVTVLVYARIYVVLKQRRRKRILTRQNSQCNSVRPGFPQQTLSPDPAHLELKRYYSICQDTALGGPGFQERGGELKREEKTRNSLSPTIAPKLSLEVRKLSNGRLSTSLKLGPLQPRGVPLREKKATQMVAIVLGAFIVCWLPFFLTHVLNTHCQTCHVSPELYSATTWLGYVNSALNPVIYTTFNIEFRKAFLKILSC
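Cells plated overnight at 1500 cells/well, then exposed to library compounds with dopamine controls for 90 minutes at 37 degrees C. DiscoveRx reagent added for 30–60 minutes at room temperature; luminescence read, quantitative HTS format.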
IL1B secr inh: qHTS for Inhibitors of Inflammasome Signaling: IL-1-beta AlphaLISA Primary Screen | 360,000 tested, 4.7% active | THP-1 LPS/ATP IL-1B secretion, AlphaLISA, 16 h; hits give low values | activity change, % at 57.5 µM; in the data active = activity change below about -50%; inconclusive = mostly about -30% to -49%
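Secreted IL-1B measured by AlphaLISA bead assay after 16 h compound exposure of THP-1 cells; compounds (final up to 57.5 uM) added 1 h before LPS (250 ng/mL) and ATP (1.25 mM) stimulation; lower signal means less secretion.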
DRD3 agonist: qHTS of D3 Dopamine Receptor Agonist: qHTS; D(3) dopamine receptor (Homo sapiens), P35462; D3R DiscoveRx beta-arrestin cells, luminescence, 90 min; max activation, %; 410,000 tested, 0.58% active; AID 652048, 2013; in the data active = max activation above about 30%
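Agonist mode: compounds and dopamine controls were applied to plated cells for 90 min at 37 degrees C after an overnight attachment at 1500 cells/well. Luminescent read-out followed 30 - 60 minutes at room temperature with DiscoveRx detection reagent.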
A number is an active result; 0 = inactive; ? = inconclusive; - = not tested or not shown. Unless noted, calls follow the shape of the dose curve; as a rule, active = well fitted inhibition curve with a large enough effect; inconclusive = small, poorly fitted or top-dose-only effect; inactive = flat fitted curve, though single readings scatter.

SMILES | TDP1 cell CPT | ClpP mod | TDP1 cell noCPT | D3 antag | IL1B secr inh | DRD3 agonist
CCOC(=O)c1c(NC(=O)CS(=O)(=O)c2ccc(C)cc2)sc2c1CCCCC2 | ? | 0 | ? | - | - | 0
O=C(O)c1ccc(S(=O)(=O)Nc2ccc3c(c2)OCCO3)cc1 | 0 | 0 | 0 | 0 | 0 | 0
COc1ccc(C2CC(=O)c3cnc(NC(=O)c4ccccc4)nc3C2)c(OC)c1 (configuration not stated) | 6.5µM | 0 | 7.3µM | 0 | 0 | 0
COc1ccc(S(=O)(=O)N2c3cc(Cl)ccc3Oc3nc4ccccc4nc32)cc1 | 0.731µM | 0 | 1.64µM | 0 | 0 | 0
O=C(Cc1cccc(NC(=O)C2CCN(S(=O)(=O)c3cccc([N+](=O)[O-])c3)CC2)c1)Nc1cccc(C(=O)N2CCOCC2)c1 | 0 | 0 | 0 | 0 | 0 | 0
Cc1[nH]nc2c1C(c1cn[nH]c1-c1ccc(F)cc1)C(C#N)=C(N)O2 (configuration not stated) | ? | 0 | ? | 0 | -80 | 0
Cc1ccsc1CNS(=O)(=O)c1ccc(F)cc1 | ? | 0 | 0 | 0 | 0 | 0
CNc1nc(Nc2ccc([N+](=O)[O-])cc2)nc(OCC(F)(F)F)n1 | 0 | 0 | 0 | 0 | 0 | 0
CC(NC(=O)c1ccccc1)C(=O)NC1CCCc2ccccc21 (configuration not stated) | 0 | 0 | 0 | 0 | 0 | 0
O=C(Cn1cnnn1)N[C@@H]1C(=O)N2C(C(=O)O)=C(CSc3nncs3)CS[C@H]12 | 0 | - | 0 | - | - | 0
O=C(NNC(=S)NC(=O)c1sc2ccccc2c1Cl)c1ccc(Cl)cc1 | 18µM | 0 | ? | 0 | 0 | 0
CCOc1ccc(NC(=O)c2cc3cc4cc(OC)ccc4nc3s2)cc1 | 0 | 0 | 4.6µM | - | - | 0
Cc1cc(=O)oc2cc(OCC(=O)NCCCN3CCOCC3)ccc12 | 0 | 28µM | 0 | 0 | 0 | 0
Cc1nn2c(NCCCN(C)C)c3c(nc2c1-c1ccccc1)CCC3 | ? | 0 | 29µM | 0 | 0 | 0
Nc1nonc1C(=O)N/N=C/c1cc(Br)ccc1O | 0.92µM | - | 1.5µM | 0 | 0 | 0
CCOC(=O)c1c(S(=O)(=O)N2CCCC(C(=O)Nc3cccc(CC)c3)C2)c(C)n(CC)c1C (configuration not stated) | 18µM | 0 | ? | - | - | 0
CCOc1ccc(OCCOCCN2CCCC2)cc1 | 0 | 0 | 0 | 0 | 0 | 0
COc1ccc(N(CC(=O)Nc2ccccc2C(N)=O)S(=O)(=O)c2ccc(C)c([N+](=O)[O-])c2)cc1 | ? | 0 | 23.1µM | 0 | ? | 0
CC(Sc1ccccc1)C(=O)NN=C1CCCCCCC1 (configuration not stated) | 0 | - | 0 | 0 | 0 | 0
O=c1c2ccccc2nc2sc3ccccc3n12 | ? | ? | 13µM | 0 | 0 | 0
O=C(Nc1ccc(Cl)cc1)Nc1nnc(CSc2ccc(Cl)cc2)s1 | 4.6µM | - | 2.6µM | 0 | -58 | 0
COc1ccccc1C(=O)NC(=O)Cn1nc(C)c([N+](=O)[O-])c1C | 0 | 0 | 0 | 0 | 0 | 0
O=C(NNS(=O)(=O)c1ccccc1[N+](=O)[O-])c1ccc(F)cc1 | ? | 0 | 16.4µM | 0 | 0 | 0
COCCNC(=O)C(c1cccs1)N(Cc1cccs1)C(=O)Cn1nnc2ccccc21 (configuration not stated) | 0 | 0 | 0 | 0 | 0 | 0
CCc1cc2c(cc3c(=O)n(CC(=O)N4CCC(C)CC4)nc(CC)n32)s1 | 16µM | 0 | ? | - | - | 0
SMILES | TDP1 cell CPT | ClpP mod | TDP1 cell noCPT | D3 antag | IL1B secr inh | DRD3 agonist
CCOC(=O)C1CCN(C(=O)C2COc3ccccc3C2)CC1 (configuration not stated) | 0 | 0 | 0 | - | - | 0
CC(C)C(=O)Nc1cccc(COc2ccccc2CN(Cc2ccccc2)C(=O)OC(C)(C)C)c1 | ? | 0 | 23µM | 0 | 0 | 0
COc1ccc(OC)c(NC(=O)Nc2nc(C(N)C(C)C)cs2)c1 (configuration not stated) | ? | 0 | ? | 0 | -63.5 | 0
CCCn1c(SCC(=O)Nc2cccc(C)n2)nc2c1c(=O)n(C)c(=O)n2C | 18.4µM | - | ? | 0 | 0 | 0
Cc1ccc2nc3c(cc(C(N)=S)c(=N)n3CCCOC(C)C)c(=O)n2c1 | 16µM | 22µM | 16µM | 0 | 0 | 0
CC1Cc2cc(S(=O)(=O)N3CCC(C(=O)N4CCN(c5ccccc5F)CC4)CC3)ccc2N1C(=O)C1CC1 (configuration not stated) | ? | 0 | ? | 0 | -51 | 0
COc1ccc(C(=O)COC(=O)CCN=C2NS(=O)(=O)c3ccccc32)c(OC)c1 | 0 | 0 | 0 | 0 | 0 | 0
CCOc1ccccc1NC(=O)c1nc[nH]c1C(=O)Nc1ccccc1OCC | 16µM | 0 | ? | 0 | 0 | 0
CCOC(=O)[C@@H]1[C@H]2COc3ccccc3[C@H]2N2C(=O)N(c3ccccc3)C(=O)[C@]12C | 0 | 0 | 0 | 0 | 0 | 0
Cc1ccc(-c2cnc3c(Cl)c(C)nn3c2)cc1 | 21µM | - | 10µM | 0 | 0 | 0
CCOc1ccc2cc(C(=O)NCc3ccccc3)c(=N)oc2c1 | ? | - | ? | 0 | -77 | 0
CC(C)(C)OC(=O)N(CCc1ccccc1)Cc1cccc(OCc2cccc(NC(=O)C3CCCC3)c2)c1 | ? | 0 | ? | 0 | 0 | 0
CCOC(=O)c1cc2c(=O)n3ccccc3nc2n(CCOC)c1=NC(=O)c1cc2ccccc2o1 | 0 | 0 | 0 | - | - | 0
CN(Cc1ccccc1)C(=O)C1CCN(Cc2ccc(F)cc2)CC1 | 0 | 0 | 0 | ? | ? | 0
COc1ccccc1NS(=O)(=O)c1cccc(C(=O)N2CCN(C/C=C/c3ccccc3)CC2)c1 | 21µM | 0 | 21µM | 0 | 0 | 0
Cc1nnc(NC(=O)CN2CCN(Cc3ccccc3)CC2)s1 | 0 | 0 | ? | 0 | 0 | 0
C=C1C(=O)O[C@H]2[C@H]1[C@@H](O)CC(=C)[C@@H]1CC(=O)[C@@H](C)[C@H]21 | 5.2µM | - | 6.5µM | ? | -92 | 0
c1nc(NC2CCCCC2)c2[nH]cnc2n1 | 0 | 0 | 0 | 0 | 0 | 0
CCN(CC)c1ccc(/C=N/n2c(-c3ccccc3Br)n[nH]c2=S)cc1 | ? | 0 | 18.4µM | -71.0 | -67.2 | 0
C=C(Nc1ccc(OCC)cc1)Nc1ccc(OCC)cc1 | ? | - | ? | - | - | 0
